CF NFkB block: inhibitors of cystic fibrosis induced NF-kB. AID 588850. inhibition, % at 5 µM. actives 0.86% (n = 360,000). KKLEB NF-kB-GFP reporter, PAF-induced, GFP fluorescence overnight;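 active means at least 50% inhibition at 5 µM, scaled per plate between neutral and stimulator controls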;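 further: PAF is a Pseudomonas aeruginosa culture filtrate used as stimulus; plate controls were PAF-stimulated DMSO wells for no effect and unstimulated DMSO wells for full effect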
KKLEB cytotox: reduces viability of KKLEB cystic fibrosis airway cells | activity change (cytotoxicity), % at 5 µM | AID 602141 | KKLEB CF airway cells viability, ATPlite luminescence, overnight; active compounds read low; cells stimulated with P. aeruginosa culture filtrate | actives 0.36% (n = 360,000);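 active means corrected activity change at or below -50% at 5 µM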
HIF-2a inh: inhibitors of HIF-2a | inhibition, % at 18.8 µM | 786-0 RCC cells HIF-2a reporter, luciferase luminescence, overnight | actives 0.72% (n = 360,000);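 active means inhibition of the luminescence signal of 40% or more relative to plate controls, in a single-dose primary screen at 18.75 µM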
TRAIL sens C8: sensitizes caspase-8 expressing cells to TRAIL; NB7+C8 cells + TRAIL, ATPlite viability luminescence; inhibition (viability loss, TRAIL sensitization), % at 10 µM; actives 1% (n = 360,000);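 active means compounds causing at least 50% loss of cell viability in the single-dose screen, relative to plate controls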
PPC-1+TRAIL kill: kills PPC-1 cancer cells in the presence of TRAIL | AID 1443 | cell killing (% activity), % at 4 µM or 5 µM | actives 0.41% (n = 220,000) | PPC-1 cells + TRAIL, ATPLite viability luminescence;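 active means cell killing above 50% in the first pass at 4 µM, then a duplicate retest at 5 µM averaging 50% or more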;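 further: plate controls were cells with TRAIL plus DMSO for no effect and medium-only wells lacking cells for full effect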
Peg3 prom inh: Peg3 promoter activity inhibition; HeLa PEG-Prom luciferase reporter, luminescence, overnight; inhibition, % at 20 µM; actives 1.7% (n = 360,000); AID 588405;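 active means inhibition of at least 50% at 20 µM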
* marks the source's active call; other numbers are inactive results; . = no result given. The list is not random: actives were taken first. Their share in the collection is about 3.1%.

SMILES	CF NFkB block	KKLEB cytotox	HIF-2a inh	TRAIL sens C8	PPC-1+TRAIL kill	Peg3 prom inh
COc1ccc(CCNc2c3ccccc3nc3ccccc23)cc1OC	-1	-17	51*	17	-2	73*
O=c1c(Cl)c(NCCCO)cnn1-c1nc2ccccc2[nH]1	-7	5	-99	5	19	99*
COCCNc1nc(NCc2cccc(OC)c2)c2sc(-c3ccccc3)cc2n1	1	-7	-43	14	.	57*
O=C(NCCOc1ccccc1)c1cccc2c1C(=O)c1ccc(Cl)cc1S2(=O)=O	9	-18	-11	55*	.	-21
O=C(NC1CCCCC1)C(CCc1ccccc1)N1CCc2ccccc2C1 (configuration not stated)	8	-20	-1	-3	.	5
COc1ccc(OC)c2c1C(=O)C(Cl)=C(Cl)C2=O	90*	-54*	94*	46	26	107*
CC(C)Cc1nnc(NC(=O)c2cc([N+](=O)[O-])ccc2N2CCOCC2)s1	11	3	-47	4	.	-38
COc1ccc(C=C2C(=O)c3ccccc3C2=O)cc1O	-8	-8	11	-2	26	-4
COCCCNC(=O)C[C@H]1C[C@H](C(=O)N(C(C)C)C(C)C)[C@@]2(C)c3[nH]c4cc(-c5ccco5)ccc4c3CCN2C1=O	-2	13	5	-5	.	5
NC(c1csc(Nc2ccc(C(F)(F)F)cn2)n1)C1CCCCC1 (configuration not stated)	16	-15	9	29	.	99*
N#CC1=C(N)N2C(=C(C#N)C1c1ccccc1)Sc1ccccc12 (configuration not stated)	.	.	.	.	11	.
Nc1ncnc2c1ncn2[C@@H]1O[C@H](CO)[C@@H](O)[C@H]1O	-14	16	1	-11	10	-11
CCOc1ccc2c(c1)C(C)=CC(C)(C)N2	8	0	0	-17	.	10
CCN1CCCC1CNC(=O)c1ccc2c(c1)NC(=O)/C(=C\c1ccc(C)cc1)S2 (configuration not stated)	10	-13	-2	79*	.	102*
COc1cc(NC(=O)CSc2nnc(-c3ccncc3)o2)cc(OC)c1OC	22	-20	15	-17	.	4
C=C(C)Cn1c(SCC)nc2ccccc2c1=O	4	-8	7	3	6	21
CN(C)CCC1(c2ccccc2)CCN(C)C1=O (configuration not stated)	-29	9	10	-1	.	-3
CCO/C(C)=N/Oc1cncnc1	-10	13	6	-9	.	-5
O=C1CCC(C(=O)Nc2cccc(Br)c2)N1 (configuration not stated)	6	-11	9	0	.	3
CCCCNc1c(-c2ccc(SC(C)CC)cc2)nc2ccccn12 (configuration not stated)	16	-30	-283	69*	.	-38
Cc1ccsc1C(=O)Nc1ccc2c(c1)OCCO2	-1	-9	-89	71*	31	-128
NC(=O)C1CCN(c2ncnc3c2c(-c2ccccc2)cn3-c2ccccc2)CC1	17	-3	22	-4	-16	61*
CC(/C=C/c1ccc(N(C)C)cc1)=N\N=C(/N)SC1CC(=O)N(c2ccc(C(=O)O)cc2)C1=O (configuration not stated)	-12	0	-51	46	54*	-60
COc1cc(/C=C2/SC(=S)N(CCC(=O)N3CCN(C)CC3)C2=O)cc(OC)c1OC	9	-3	-12	-3	.	53*
CCCC(=O)Nc1ccc(C(=O)n2nnc3ccccc32)cc1	0	-3	8	-8	9	4
SMILES	CF NFkB block	KKLEB cytotox	HIF-2a inh	TRAIL sens C8	PPC-1+TRAIL kill	Peg3 prom inh
COc1ccc(CCNC(=O)c2cc3c(=O)n4ccccc4nc3n(C3CCCCC3)c2=N)cc1OC	13	-1	7	6	.	34
COc1cc2c(cc1OC)C(C(=O)Nc1ccc(F)c(Cl)c1)CC(=O)N2 (configuration not stated)	2	7	18	-1	.	11
CC(=O)Nc1nc(C)c(-c2csc(Nc3cccc([N+](=O)[O-])c3)n2)s1	86*	-39	-31	-1	32	47
Cc1ccc(/C(N)=N/OC(=O)c2ccc(F)cc2)cc1	-8	8	-337	74*	9	-200
CCN(CC(=O)Nc1c(F)cccc1F)C(=O)c1ccc(N2CCCCC2)c([N+](=O)[O-])c1	13	-1	-6	-9	.	11
O=S(=O)(c1ccc(Cl)c(Cl)c1)c1snnc1-c1ccccc1	56*	-45	77*	27	-14	73*
Cc1cccc(N2CCN(S(=O)(=O)c3ccc4c(c3)NC(=O)C(C)S4)CC2)c1C (configuration not stated)	3	4	14	54*	.	4
O=C(c1ccco1)N1CCC(c2nc3c(nnn3Cc3ccccc3Cl)c(=O)[nH]2)CC1	16	-4	20	-8	.	17
Cc1cc(NC(=O)C(C)SCC(=O)N(C)Cc2ccccc2F)no1 (configuration not stated)	4	-3	14	-28	.	71*
COC(=O)c1nc(NC(=S)NC(=O)c2cccs2)sc1C	20	-18	-149	50*	.	-207
COc1cc(/C=N\NC(=O)CC#N)ccc1OC/C=C/c1ccccc1	-27	1	1	18	.	10
Cc1cc(C)n2c(Nc3ccc4c(c3)OCCO4)c(CC(C)C)nc2n1	.	.	4	4	.	.
O=C(Nc1nnc(SCC(=O)N2CCCc3ccccc32)s1)c1ccccc1	5	-29	-164	75*	75*	-168
CC1CCN(c2ccccc2NC(=O)c2ccc(N3CCOCC3)c([N+](=O)[O-])c2)CC1	43	-54*	8	4	3	3
COc1ccc(C(=O)COC(=O)c2ccc3c(c2)OCO3)c(OC)c1	-5	-11	-26	8	.	-204
COC(=O)c1ccc(/C=C/C(=O)OCC(=O)Nc2sccc2C(N)=O)cc1	30	0	6	38	.	89*
O=S(=O)(CS(=O)(=O)c1ccccc1)c1ccccc1	-9	3	10	-3	.	16
CC1CC(C)(C)CC2(C1)NC(=O)N(CC(=O)Nc1ccc3c(c1)OCO3)C2=O (configuration not stated)	-5	11	-16	-3	.	-7
Cc1cc(C)cc(NC(=O)CN(C)CC(=O)N(CC(C)C)c2c(N)n(CC(C)C)c(=O)[nH]c2=O)c1	3	4	5	5	.	7
Oc1cc(CNC2CCCCC2)c(O)cc1CNC1CCCCC1	14	15	11	0	.	-10
O=c1c2ccc(F)cc2sn1-c1ccccc1	54*	5	-47	-20	.	-95
Cn1c(=O)c2c(n(C)c1=O)n(C)c(=O)n2C	-28	7	-2	-1	.	-9
CC(SC(C)C(=O)NN=Cc1cccc(Cl)c1)C(=O)NN=Cc1cccc(Cl)c1 (configuration not stated)	-7	11	6	-8	.	99*

Screening results (PubChem BioAssay)
